In all, about 290,000 compounds went through this assay and about 140 (0.048%) were called active. This is one part of a sample in which actives are shown more often than they occur.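 How the source made its calls: active means activation above 40% with more than 50 cells counted in the well; inconclusive means wells holding fewer than 50 cells, flagged as toxic or sparse; inactive means the rest.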

Assay [1] is described as follows: selective activators of receptor GPR55 – imaging, U2OS cells, beta-arrestin-GFP redistribution, primary screen (AID 1961).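 Further: U2OS osteosarcoma cells stably expressing GPR55 and beta-arrestin-GFP.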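 On activation: plate controls were DMSO negative control for no effect and LPI positive control for full effect.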 The note with it: measured here: cytotoxicity, cells analyzed, at 10 µM.
In assay [2] the target is G-protein coupled receptor 55 (Homo sapiens) (UniProt Q9Y2T6). Described as above. The settings on record: at 10 µM, stronger effect = higher value.
Chain of G-protein coupled receptor 55 (Homo sapiens) (Q9Y2T6 whole entry, looked up): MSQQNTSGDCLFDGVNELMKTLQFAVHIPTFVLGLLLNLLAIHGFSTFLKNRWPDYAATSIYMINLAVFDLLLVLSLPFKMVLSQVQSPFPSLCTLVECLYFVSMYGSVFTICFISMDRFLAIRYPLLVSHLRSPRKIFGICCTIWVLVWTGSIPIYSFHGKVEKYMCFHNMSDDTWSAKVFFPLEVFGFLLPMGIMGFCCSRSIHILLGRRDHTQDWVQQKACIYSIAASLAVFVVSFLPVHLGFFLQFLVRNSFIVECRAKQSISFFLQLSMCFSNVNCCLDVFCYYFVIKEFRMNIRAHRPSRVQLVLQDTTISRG

`CCOc1ccc2nc(SCC(=O)N3CCCCCC3)c(C#N)cc2c1`: the cell count in assay [1] was determined as 334 cells. In addition, the activation in assay [2] is -0.1% (inactive).
With `C=CCSc1nnc2n(CCc3ccccc3)c(=O)c3c4c(sc3n12)COC(C)(C)C4`, in assay [1], the cell count was found to be 369 cells. The activation in assay [2] is -0.1% (inactive).
`CCOC(=O)CS(=O)(=O)c1nc(-c2ccccc2)cc(C(F)(F)F)n1` displayed a cell count in assay [1] of 302 cells. For the same molecule, in assay [2], the activation was 49.8% (active).
The matching figures for `CCCc1nnc2n1N=C(c1ccc(C)cc1)CS2`: 336 cells and -0.1% (inactive).
`Cc1cccc2nc(COc3ccc4ccccc4c3Br)cn12` displayed a cell count in assay [1] of 340 cells. In addition, the activation in assay [2] is 0.4% (inactive).
In assay [1], `CSc1cccc(N/C(=N/S(=O)(=O)c2ccccc2)NN)c1` gave a cell count of 310 cells. Besides, in assay [2], the activation was 0.6% (inactive).
On the same counts, the results for `CCOC(=O)C(CC)(CCC(=O)OC)c1csc(Nc2ccccc2O)n1` (stereo unspecified) are 367 cells and -0.1% (inactive).
In turn, `CC(=O)NC1(C(F)(F)F)C(=O)N(Cc2ccccc2)C2=C1C(=O)CC(C)(C)C2` (stereo unspecified) returned a cell count in assay [1] of 419 cells. Besides, the activation in assay [2] was 0.2% (inactive).
The matching figures for `COc1ccc(Cl)cc1NC(=O)CSc1nnc(COc2ccccc2)n1C`: 350 cells and 0.2% (inactive).
With `O=C(O)C1CCCN1C(=O)c1cncc(Br)c1` (stereo unspecified), the cell count in assay [1] turned out to be 262 cells. The activation in assay [2] is -0.2% (inactive).
`S=C(NCCc1ccccc1)N1CCN(C2CCCCC2)CC1` displayed a cell count in assay [1] of 462 cells. For the same molecule, the activation in assay [2] is -0.1% (inactive).
The molecule `CC(C)(C)C1=CC(=O)C(=O)C(C(C)(C)C)=C1` registered a cell count in assay [1] of 346 cells. In addition, the activation in assay [2] is 138% (active).
`Cn1c(=O)c(C(=O)COC(=O)c2cc(-c3ccco3)nc3ccccc23)c(N)n(Cc2ccccc2)c1=O` returned a cell count in assay [1] of 365 cells. Also, the activation in assay [2] was 8.3% (inactive).
The matching figures for `CCN1CCCC1CNCc1cc(OC)c(OC)c(OC)c1` (stereo unspecified): 313 cells and -0.1% (inactive).
In turn, `COc1ccc(OCc2n(CC(=O)OC3CC(C)CCC3C(C)C)c3ccccc3[n+]2C)cc1` (stereo unspecified) returned a cell count in assay [1] of 350 cells. In addition, the activation in assay [2] was 25.5% (inactive).
Consider `CCCN1CCC(=O)N([C@H](CSc2ccc(C)cc2)CC(C)C)CC1`, for which the cell count in assay [1] turned out to be 328 cells. Further, in assay [2], the activation was 5.1% (inactive).
On the same counts, the results for `COc1ccc(C(=O)NCC(=O)N/N=C/c2cccnc2)cc1OC` are 322 cells and -0.2% (inactive).
Consider `O=C(OCc1cc(=O)n2c(n1)sc1ccccc12)c1ccc2c(=O)n3c(nc2c1)CCC3`, for which the cell count in assay [1] came to 323 cells. In assay [2], the activation was -0.1% (inactive).
Molecule `CC(C)c1ccc(/C=C/C(=O)NC2=NCCS2)cc1` registered a cell count in assay [1] of 384 cells. The activation in assay [2] is 0% (inactive).
As to `Cc1cccc(N(CC(=O)Nc2c(C)n(C)n(-c3ccccc3)c2=O)S(C)(=O)=O)c1C`, the cell count in assay [1] was 361 cells. Further, the activation in assay [2] is 0% (inactive).
In turn, `COCc1[nH]c(=S)[nH]c(=O)c1C` showed a cell count in assay [1] of 339 cells. In addition, the activation in assay [2] was -0.1% (inactive).
Consider `CC(=O)N1CC=C2C(C#N)=C(N)C(C#N)(C#N)C(C)C2C1` (stereo unspecified), for which, in assay [1], the cell count was 315 cells. For the same molecule, the activation in assay [2] was -0.2% (inactive).
The molecule `CCOc1ccc(NC(=O)C2CC(=O)N(c3cc(C)cc(C)c3)C2)cc1` (stereo unspecified) yielded a cell count in assay [1] of 314 cells. Also, in assay [2], the activation is -0.1% (inactive).
`CNC(=O)CSc1nnc(-c2cccs2)o1` returned a cell count in assay [1] of 345 cells. Besides, in assay [2], the activation was 0.3% (inactive).
In the case of `CC1=NNC(=O)/C1=C\c1cn(-c2ccccc2)nc1-c1ccccc1`, the cell count in assay [1] is 396 cells. Also, the activation in assay [2] is 68.5% (active).
With `O=C(CC1CCCCC1)Nc1ccccc1-c1ccccc1`, the cell count in assay [1] was 361 cells. In addition, the activation in assay [2] is -0.4% (inactive).
`O=C(C1=C[C@H](c2ccc(C(F)(F)F)cc2)C[C@H](OCc2ccc(CO)cc2)O1)N1CCOCC1` had a cell count in assay [1] of 338 cells. The activation in assay [2] was 0.1% (inactive).
In the case of `O=C(O)c1cccc(CSc2ncn[nH]2)c1`, the cell count in assay [1] came out at 346 cells. For the same molecule, the activation in assay [2] is 0.4% (inactive).
The molecule `Cc1cc(C(F)(F)F)nc(SCCN2CCCCC2)c1C#N` yielded a cell count in assay [1] of 404 cells. Moreover, the activation in assay [2] was -0.2% (inactive).
`CC1=NNC(=O)/C1=C\c1cn(-c2ccccc2)nc1-c1ccc(F)cc1` gave a cell count in assay [1] of 406 cells. Moreover, in assay [2], the activation is 2.4% (inactive).
`O=C(CSc1nnc(CNc2ccc(F)cc2)n1CC1CCCO1)N1CCOCC1` (stereo unspecified) returned a cell count in assay [1] of 336 cells. Moreover, the activation in assay [2] is 0.2% (inactive).
On the same counts, the results for `Cc1nn2c(C(F)(F)F)c3c(nc2c1-c1ccccc1)CCC3` are 390 cells and 0.4% (inactive).
Regarding `Cc1ccc2c(C)c(C(=O)N3CCN(Cc4ccc5c(c4)OCO5)CC3)oc2c1C`, the cell count in assay [1] was 372 cells. Also, the activation in assay [2] is -0.1% (inactive).
Take `COc1ccc(CN2CCNC(=O)C2CC(=O)NC2CCC2)c(OC)c1` (stereo unspecified): the cell count in assay [1] is 341 cells. The activation in assay [2] was -0.1% (inactive).
In the case of `Nc1cc(-c2ccccc2)n2c(n1)nc1ccccc12`, in assay [1], the cell count is 331 cells. The activation in assay [2] was 0.3% (inactive).
In assay [1], `Cc1ccc(C(=O)N2CCN(c3ccccn3)CC2)cc1Cl` returned a cell count of 384 cells. Besides, the activation in assay [2] was -0.2% (inactive).
In assay [1], `Cc1oc2c(C)c(O)ccc2c(=O)c1N1C(=O)c2ccccc2C1=O` came in with a cell count of 286 cells. Moreover, in assay [2], the activation was 0.2% (inactive).
In the case of `Cc1cccc2nc(COc3ccc(Cl)c4cccnc34)cn12`, the cell count in assay [1] was determined as 263 cells. Further, in assay [2], the activation was 80.9% (active).
`COc1ccccc1P(=O)(c1ccccc1)c1ccc([N+](=O)[O-])cc1` (stereo unspecified) had a cell count in assay [1] of 384 cells. Moreover, the activation in assay [2] was 0.2% (inactive).
`O=C1c2ccccc2C(=O)N1Cc1cccnc1` displayed a cell count in assay [1] of 406 cells. Further, the activation in assay [2] is -0.2% (inactive).
With `CC(C)(C)C1=CC=C(C(C)(C)C)C(=O)C1=O`, the cell count in assay [1] was found to be 365 cells. Also, in assay [2], the activation was 24.1% (inactive).
Take `CCOc1ccc(OCCOCCN2CCOCC2)cc1`: the cell count in assay [1] came to 322 cells. In assay [2], the activation was -0.1% (inactive).
`CCCCN(CCCC)CC(O)COc1ccccc1Br` (stereo unspecified) had a cell count in assay [1] of 385 cells. Also, the activation in assay [2] is -0.2% (inactive).

(Values after PubChem BioAssay AID1961 (Sanford-Burnham Center for Chemical Genomics, 2009).)
